Bioassay records as filed in PubChem BioAssay.
Jurkat NFkB inh: inhibitors of induced NF-kB luciferase reporter, primary screen, TCR NF-kB activation inhibitor project, cell-based, luminescence, uHTS; Jurkat, PMA/ionomycin-induced NF-kB luciferase reporter; inhibition, % at 4 µM; 330,000 compounds, 0.53% hits; AID 435003, 2010; in the data active = inhibition above about 50%
697 NFkB inh: inhibitors of PMA/ionomycin-induced NF-kB reporter, 697 cells, primary screen, B-cell NF-kB inhibitor project, cell-based, luminescence, uHTS. 697 B-cell NF-kB luciferase reporter, 16 h. inhibition, % at 4 µM. 330,000 compounds, 0.33% hits; in the data active = inhibition above about 35%
Gli-Sufu antag: Gli-Sufu pathway antagonists, primary screen, luciferase luminescence, Sufu-KO-LIGHT cells, uHTS; Sufu-KO-LIGHT fibroblasts, Gli luciferase reporter luminescence; inhibition, % at 5 µM; 340,000 compounds, 0.74% hits;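 active = inhibition above about 55%, limit read from the data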;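 note: 0% = DMSO-treated cells and 100% = wells with medium but no cells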
KLF5 inh: KLF5 expression inhibitors, primary screen, DLD-1 cells, luminescence; inhibition, % at 5 µM; AID 1700, 2009; 290,000 compounds, 0.23% hits; DLD-1 KLF5 promoter-luciferase reporter;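 active = inhibition above a per-plate limit of that plate's mean compound inhibition plus 3 SD, cut at about 60% in these data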;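 note: 0% = DMSO wells and 100% = LY294002 at 200 µM; higher means less KLF5 promoter-driven luciferase light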
aSyn UTR inh: MLPCN primary screen, SNCA 5' untranslated region | alpha-synuclein 5'UTR reporter, inhibitor activity | inhibition, % (tested at 7.5 µM) | 300,000 compounds, 0.82% hits; in the data active = inhibition above about 60%;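 note: H4 neuroglioblastoma cells stably carrying SNCA 5'UTR luciferase fusion; 0% = DMSO wells and 100% = positive control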
Mdm2 MdmX PPI: inhibitors of human Mdm2-MdmX association, primary screen, cell-based, luminescence, split luciferase, SaOS-2, uHTS | 330,000 compounds, 3% hits | AID 485346, 2010 | SaOS-2 split-luciferase Mdm2/MdmX complementation | inhibition, % at 8 µM;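 active = inhibition of at least 50% at 8 µM in the primary screen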
Target sequence (O15151 whole entry, looked up): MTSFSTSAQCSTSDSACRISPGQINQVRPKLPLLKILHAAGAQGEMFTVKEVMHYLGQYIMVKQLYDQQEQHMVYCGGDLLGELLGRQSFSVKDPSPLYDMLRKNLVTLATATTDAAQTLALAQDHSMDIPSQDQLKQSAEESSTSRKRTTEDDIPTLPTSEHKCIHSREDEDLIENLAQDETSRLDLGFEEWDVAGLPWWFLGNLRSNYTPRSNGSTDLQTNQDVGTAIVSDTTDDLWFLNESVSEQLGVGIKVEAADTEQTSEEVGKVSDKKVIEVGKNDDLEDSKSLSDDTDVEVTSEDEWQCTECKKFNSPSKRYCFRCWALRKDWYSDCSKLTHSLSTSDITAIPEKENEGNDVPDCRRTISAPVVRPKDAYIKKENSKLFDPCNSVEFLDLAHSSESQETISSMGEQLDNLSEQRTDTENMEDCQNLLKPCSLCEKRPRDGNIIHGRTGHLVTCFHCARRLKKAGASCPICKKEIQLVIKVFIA
Target sequence (Q00987 whole entry, looked up): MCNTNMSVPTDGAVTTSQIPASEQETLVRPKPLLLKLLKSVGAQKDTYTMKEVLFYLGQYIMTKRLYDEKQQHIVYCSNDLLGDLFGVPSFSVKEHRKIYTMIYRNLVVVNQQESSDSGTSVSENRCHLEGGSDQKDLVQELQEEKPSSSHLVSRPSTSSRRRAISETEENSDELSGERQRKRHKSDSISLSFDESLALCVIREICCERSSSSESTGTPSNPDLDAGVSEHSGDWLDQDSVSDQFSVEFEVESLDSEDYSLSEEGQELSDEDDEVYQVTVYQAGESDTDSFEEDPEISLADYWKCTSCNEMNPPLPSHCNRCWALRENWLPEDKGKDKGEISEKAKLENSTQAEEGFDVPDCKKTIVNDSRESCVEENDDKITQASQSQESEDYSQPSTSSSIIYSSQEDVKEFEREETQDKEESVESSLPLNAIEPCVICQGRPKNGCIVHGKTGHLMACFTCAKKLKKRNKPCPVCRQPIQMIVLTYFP
Gli-Sufu confirm: Gli-SUFU pathway antagonists, confirmation, single concentration, luciferase luminescence, Sufu-KO-LIGHT cells; shares compounds with Gli-Sufu antag; Gli luciferase reporter; inhibition, % at 5 µM; 2,500 compounds, 40% hits; AID 602428, 2012;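 active = mean inhibition at 5 µM reaching about 45%, limit read from the data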;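 note: plate controls were DMSO-treated cells for no effect and wells lacking cells for full effect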
SufuKO cytotox: cytotoxicity in Sufu-KO-LIGHT cells, confirmation, cytotoxicity control for Gli-SUFU antagonist project, cell-based, ATP luminescence, single concentration | shares compounds with Gli-Sufu antag | cytotoxicity, % at 5 µM | 2,500 compounds, 32% hits;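 active = mean cytotoxicity at 5 µM above about 25%, limit read from the data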;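 note: cells exposed to compound overnight for roughly 16 to 18 hours; plate controls were DMSO wells with cells for no effect and medium without cells for full effect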
Wnt3a cs: Wnt3a reporter signal inhibition, confirmation, counter-screen for Gli-SUFU antagonist project, Wnt-LIGHT cells, luminescence, single concentration | inhibition, % at 6.25 µM | shares compounds with Gli-Sufu antag | AID 651995, 2013 | 2,500 compounds, 20% hits | Wnt3a-driven luciferase reporter;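 active = mean inhibition above about 25%, limit read from the data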
* hit, by the source's call. Most compounds without a hit are left out; they make up all but 4.1% or so of the library.

What do the screens show for `CC(C)C(C)(C#N)NC(=O)CSc1nnc(-c2ccncc2)n1Cc1ccccc1` (centres undefined)?
Jurkat NFkB inh: -2; 697 NFkB inh: -20; Gli-Sufu antag: 95*; KLF5 inh: -13; aSyn UTR inh: 9; Mdm2 MdmX PPI: -1; Gli-Sufu confirm: 22; SufuKO cytotox: 7; Wnt3a cs: -12

Results for CC1(C)Cc2ccccc2C2=C(C(=O)N3CCCCCC3)C(=O)C(=O)N21 ?
Jurkat NFkB inh: 0; 697 NFkB inh: -2; Gli-Sufu antag: 72*; KLF5 inh: -26; aSyn UTR inh: 0; Mdm2 MdmX PPI: 5; Gli-Sufu confirm: 12; SufuKO cytotox: 11; Wnt3a cs: -6

Results for COc1ccc(S(=O)(=O)Cc2ccc(C(=O)NCC(OC)OC)o2)cc1 ?
Jurkat NFkB inh: -8; 697 NFkB inh: -9; Gli-Sufu antag: 54; KLF5 inh: -18; aSyn UTR inh: 13; Mdm2 MdmX PPI: -22; Gli-Sufu confirm: 20; SufuKO cytotox: 11; Wnt3a cs: 1

What do the screens show for `c1ccc(CNc2cncnc2)cc1`?
Jurkat NFkB inh: -5; 697 NFkB inh: -5; Gli-Sufu antag: 1; KLF5 inh: -38; aSyn UTR inh: 6; Mdm2 MdmX PPI: 3

Results for Cc1sc2ncnc(N3CCN(S(=O)(=O)c4ccc(C(C)(C)C)cc4)CC3)c2c1C ?
Jurkat NFkB inh: -4; 697 NFkB inh: 0; Gli-Sufu antag: 55; Mdm2 MdmX PPI: 33; Gli-Sufu confirm: 61*; SufuKO cytotox: 25*; Wnt3a cs: 16

Results for CCc1ccc(OC)c(S(=O)(=O)Nc2ccc(Cc3ccncc3)cc2)c1 ?
Jurkat NFkB inh: 13; 697 NFkB inh: -25; Gli-Sufu antag: 57*; KLF5 inh: 1; aSyn UTR inh: 8; Mdm2 MdmX PPI: 22; Gli-Sufu confirm: 58*; SufuKO cytotox: 44*; Wnt3a cs: 29*

What do the screens show for `O=C(O)Cc1csc(Nc2cccc(Cl)c2)n1`?
Jurkat NFkB inh: -8; 697 NFkB inh: 3; Gli-Sufu antag: 69*; KLF5 inh: -8; aSyn UTR inh: -30; Mdm2 MdmX PPI: 6; Gli-Sufu confirm: 13; SufuKO cytotox: 20; Wnt3a cs: -31

How did Cc1ccc(NC(=O)C2CCN(C(=O)c3ccco3)CC2)cc1C do in these assays?
Jurkat NFkB inh: -10; 697 NFkB inh: -1; Gli-Sufu antag: -18; KLF5 inh: -29; aSyn UTR inh: 26; Mdm2 MdmX PPI: -19

What do the screens show for `COc1ccccc1NS(=O)(=O)c1ccc(C(=O)NCC(c2cccs2)N2CCOCC2)cc1` (centres undefined)?
Jurkat NFkB inh: 9; 697 NFkB inh: 2; Gli-Sufu antag: -7; Mdm2 MdmX PPI: 19

What do the screens show for `O=C(NCCc1ccccc1)c1ccc(NS(=O)(=O)c2ccc3[nH]c(=O)[nH]c3c2)cc1`?
Jurkat NFkB inh: -17; 697 NFkB inh: -32; Gli-Sufu antag: -38; aSyn UTR inh: -72; Mdm2 MdmX PPI: -12

Results for Cc1ccc(-c2cn(-c3ccc(SC(F)F)cc3)c3[n+]2CCC3)cc1 ?
Jurkat NFkB inh: 19; 697 NFkB inh: -27; Gli-Sufu antag: 76*; KLF5 inh: -9; aSyn UTR inh: -3; Mdm2 MdmX PPI: 47; Gli-Sufu confirm: 80*; SufuKO cytotox: 39*; Wnt3a cs: -44

What do the screens show for `Cc1nc(C)c(C(=O)NCc2ccc(Cl)cc2)o1`?
Jurkat NFkB inh: 4; 697 NFkB inh: -4; KLF5 inh: -18; aSyn UTR inh: -9; Mdm2 MdmX PPI: 7

How did Clc1ccc(-c2nnc(CSc3nnc(-c4cccs4)n3Cc3ccccc3)o2)cc1 do in these assays?
Jurkat NFkB inh: 30; 697 NFkB inh: -13; Gli-Sufu antag: 68*; KLF5 inh: -10; aSyn UTR inh: -13; Mdm2 MdmX PPI: 7; Gli-Sufu confirm: 66*; SufuKO cytotox: 32*; Wnt3a cs: 10

How did C=CCn1c(O)c(N=NC(=S)Nc2ccccc2C)c2cc(S(=O)(=O)N3CCOCC3)ccc21 do in these assays?
Jurkat NFkB inh: 15; 697 NFkB inh: 12; Gli-Sufu antag: 52; KLF5 inh: 3; aSyn UTR inh: 80*; Mdm2 MdmX PPI: 39; Gli-Sufu confirm: 48*; SufuKO cytotox: 32*; Wnt3a cs: -49

Results for CCC(NC(=O)NCc1ccccc1)(C(F)(F)F)C(F)(F)F ?
Jurkat NFkB inh: -6; 697 NFkB inh: -16; Gli-Sufu antag: 52; KLF5 inh: -6; aSyn UTR inh: 2; Mdm2 MdmX PPI: -16; Gli-Sufu confirm: 9; SufuKO cytotox: 27*; Wnt3a cs: -12

Results for c1ccc(-c2cn3nc(-c4ccccc4)cnc3n2)cc1 ?
Gli-Sufu antag: -88; KLF5 inh: -47

How did COc1ccc(Br)cc1CSC(=N)N do in these assays?
Jurkat NFkB inh: -1; 697 NFkB inh: -2; Gli-Sufu antag: 14; KLF5 inh: -14; aSyn UTR inh: -25; Mdm2 MdmX PPI: -13

How did CC1(C)CC(N2CCN(Cc3ccccc3)CC2)=CC(=[N+]2CCCCC2)C1 do in these assays?
Jurkat NFkB inh: 47; 697 NFkB inh: -15; Gli-Sufu antag: 79*; KLF5 inh: 10; aSyn UTR inh: -13; Mdm2 MdmX PPI: 36; Gli-Sufu confirm: 85*; SufuKO cytotox: 34*; Wnt3a cs: 39*

Results for CCC(=O)N1CCc2cc(Br)cc(S(=O)(=O)N3CCC(C(=O)NC(C)(C)C)CC3)c21 ?
Jurkat NFkB inh: 18; 697 NFkB inh: 20; Gli-Sufu antag: 54; KLF5 inh: 1; aSyn UTR inh: -1; Mdm2 MdmX PPI: 1; Gli-Sufu confirm: 5; SufuKO cytotox: 19; Wnt3a cs: -39

Results for Nc1nonc1C(=O)NCCNCc1cc(Br)ccc1OCc1ccccc1F ?
Jurkat NFkB inh: 13; 697 NFkB inh: -14; Gli-Sufu antag: 51; KLF5 inh: -22; aSyn UTR inh: -18; Mdm2 MdmX PPI: 21; Gli-Sufu confirm: 44; SufuKO cytotox: 34*; Wnt3a cs: 2

What do the screens show for `O=C(CCN=C1NS(=O)(=O)c2ccccc21)OCc1nnc(-c2ccccc2)o1`?
Jurkat NFkB inh: -9; 697 NFkB inh: -3; Gli-Sufu antag: 1; aSyn UTR inh: -27; Mdm2 MdmX PPI: 0
